# Inconclusive results are not listed. Where a call stands in place of a potency, no number is given. Values without a mark were called inactive. The source made the active and inactive calls. Unless noted, calls come from the whole dose curve; as a rule, active = well fitted curve in the direction sought with a large enough effect in the repeat runs; inconclusive = weak or mixed curves; inactive = no such curve, though single readings can be large; an effect the other way counts as inactive or inconclusive.
# Assays:
# [1] = qHTS assay to identify small molecule agonists of the vitamin D receptor (VDR) signaling pathway - cell viability counter screen (AID 743224); note: series mostly up to about 63 µM; nearly all actives have a fitted effect of over 50% in size
# Procedure, shortened: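 VDR-bla cells, 4 h after plating, exposed to compounds for 16 h at 37C; viability then read in the same wells as CellTiter-Glo luminescence after 30 min at room temperature, following the bla FRET read.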
# [2] = qHTS assay to identify small molecule antagonists of the vitamin D receptor (VDR) signaling pathway - cell viability counter screen (AID 743225); note: nearly all actives have a fitted effect of over 50% in size
# Procedure, shortened: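 Luminescent cell viability (CellTiter-Glo) in VDR-bla HEK 293T cells after 16 h compound exposure at 37C in the presence of 3 nM final 1-alpha,25-dihydroxy vitamin D3.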
# [3] = qHTS assay to identify small molecule agonists of the NFkB signaling pathway (AID 1159509; active = well fitted curve in the direction sought with a large enough effect in the signal ratio in the repeat runs, not every such curve was filed as active; the % refers to the signal ratio; note: series mostly up to about 61 µM)
# Procedure, shortened: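 ME-180 NFkB-bla, 2,000 cells/well, overnight plating; cpd pinned in DMSO, 5 h 37 C; B/G FRET substrate 1.5 h RT; ex 405, em 460/530 nm.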
# [4] = qHTS assay to identify small molecule agonists of the NFkB signaling pathway - cell viability counter screen (AID 1159515; calls by dose curve; note: series mostly up to about 61 µM; nearly all actives have a fitted effect of over 55% in size)
# Procedure, shortened: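 NFkB-bla ME-180 cells, 2,000/well, plated overnight at 37 C; compound added for 5 hr at 37 C. Viability read in the same wells as the bla reporter, by CellTiter-Glo luminescence after 30 min at room temperature.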
# [5] = qHTS assay to identify small molecule agonists of the endoplasmic reticulum stress response signaling pathway (AID 1159516; active = well fitted activation curve with a large enough effect in the signal ratio in the repeat runs, not every such curve was filed as active; the % refers to the signal ratio)
# Procedure, shortened: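 CellSensor ESRE-bla HeLa cells, 1,500 per well, plated overnight, then exposed to compounds for 5 hr at 37 C. Beta-lactamase reporter read with LiveBLAzer B/G FRET substrate after 2 hr at room temperature, 405 nm excitation, 460 and 530 nm emission.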
# [6] = qHTS assay to identify small molecule agonists of the endoplasmic reticulum stress response signaling pathway - cell viability counter screen (AID 1159517; calls by dose curve;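 note: HeLa cells carrying an ER stress response element beta-lactamase reporter; series mostly up to about 61 µM; nearly all actives have a fitted effect of over 50% in size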)
# Procedure, shortened: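 CellTiter-Glo was added to wells already read for beta-lactamase FRET, and luminescence was recorded 30 min later. Cells: ESRE-bla HeLa, 1,500 per well, compound exposure 5 hr at 37 C.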
# [7] = qHTS assay to identify small molecule antagonists of the retinoid-related orphan receptor gamma (ROR-gamma) signaling pathway - cell viability counter screen (AID 1159520); note: nearly all actives have a fitted effect of over 50% in size
# Procedure, shortened: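 Tet-on ROR gamma CHO cells (1,000/well) were plated 4 hr, given compounds in DMSO for 2 hr at 37 C, then induced with 1 uM final doxycycline for 16 hr. Viability was read as ATP by CellTiter-Glo luminescence after 30 min.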
# [8] = qHTS assay to identify small molecule agonists of the AP-1 signaling pathway - cell viability counter screen (AID 1159525; calls by dose curve; note: nearly all actives have a fitted effect of over 55% in size)
# Procedure, shortened: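 ME-180 AP-1-bla, 2500 cells/well, Opti-MEM + 0.5% dialyzed FBS; overnight 37 °C; cpd 15-pt titration, 5 h 37 °C; CellTiter-Glo 30 min RT; luminescence read; normalised to TOAB and DMSO controls.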
# [9] = qHTS assay to identify small molecule agonists of the AP-1 signaling pathway (AID 1159526; calls by dose curve)
# [10] = qHTS assay to identify small molecule agonists of the RXR signaling pathway - cell viability counter screen (AID 1159529)
# Procedure, shortened: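 Same-well viability check after the LiveBLAzer FRET read: CellTiter-Glo added, luminescence measured after 30 min at room temperature. Reporter HEK 293T cells had been treated with compounds for 16 hr following a 5 hr preincubation.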
# [11] = qHTS assay to identify small molecule antagonists of the retinoid acid receptor (RAR) signaling pathway - cell viability counter screen (AID 1159551); note: nearly all actives have a fitted effect of over 35% in size
# Procedure, shortened: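 C3RL4 RARE-luciferase cells, 1,000/well, incubated overnight, then dosed with compound plus 1 uM retinol (final). After 6 hr at 37 C, viability read by CellTiter-Glo ATP luminescence following 30 min at room temperature.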
# [12] = qHTS assay to identify small molecule antagonists of the retinoic acid receptor (RAR) signaling pathway (AID 1159552; note: nearly all actives have a fitted effect of over 50% in size)
# Procedure, shortened: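 Readout: luciferase luminescence, 30 min post-reagent at RT. Setup: C3RL4 RARE reporter cells, compounds plus retinol 1 uM final, 6 hr incubation at 37 C and 5% CO2.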
# [13] = target: Retinoic acid receptor RXR-alpha (Homo sapiens) (UniProt P19793); test: qHTS assay to identify small molecule agonists of the RXR signaling pathway (AID 1159527; calls by dose curve; note: nearly all actives have a fitted effect of over 35% in size)
# Retinoic acid receptor RXR-alpha (Homo sapiens), sequence (P19793 whole entry, looked up): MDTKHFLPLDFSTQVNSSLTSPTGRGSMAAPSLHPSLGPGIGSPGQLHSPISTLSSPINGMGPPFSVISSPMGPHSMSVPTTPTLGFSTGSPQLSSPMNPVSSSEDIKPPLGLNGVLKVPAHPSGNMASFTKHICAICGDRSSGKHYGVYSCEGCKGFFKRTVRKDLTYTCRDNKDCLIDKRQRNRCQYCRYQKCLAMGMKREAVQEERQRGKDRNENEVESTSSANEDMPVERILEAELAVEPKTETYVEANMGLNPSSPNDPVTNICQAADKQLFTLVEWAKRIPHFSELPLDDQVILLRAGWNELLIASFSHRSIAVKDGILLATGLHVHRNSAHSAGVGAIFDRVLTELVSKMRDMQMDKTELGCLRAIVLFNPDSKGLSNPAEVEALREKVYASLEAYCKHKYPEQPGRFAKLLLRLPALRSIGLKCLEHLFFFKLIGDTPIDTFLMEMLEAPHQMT
# Procedure, shortened: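 Beta-lactamase reporter assay, agonist format. Engineered HEK 293T line, charcoal-stripped FBS at 2%, overnight (16 hr) exposure, fluorescence at 460 and 530 nm after 405 nm excitation.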
# [14] = qHTS assay to identify small molecule agonists of the retinoic acid receptor (RAR) signaling pathway (AID 1159553); note: potency is the fitted concentration of half-maximal effect
# Procedure, shortened: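 C3RL4 RARE-luciferase cells were seeded at 1,000/well and grown overnight at 37 C, then exposed to compounds for 6 hr at 37 C, 5% CO2. Luciferase reagent was added and luminescence was read after 30 min at room temperature.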
# [15] = target: Nuclear receptor ROR-gamma (Homo sapiens) (UniProt P51449); test: qHTS assay to identify small molecule antagonists of the retinoid-related orphan receptor gamma (ROR-gamma) signaling pathway (AID 1159521)
# Procedure, shortened: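 CHO cells expressing RORγ under a TET-on promoter, luciferase under RORE control. Dox 1 uM final, 16 h; compounds added 2 h prior. Luminescence decrease measured.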
SMILES,outcome [1],outcome [2],outcome [3],outcome [4],outcome [5],outcome [6],Potency [7],outcome [8],Potency [9],Potency [10],outcome [11],outcome [12],outcome [13],Potency [14],Potency [15]
C[C@H](N)C(=O)N[C@@H](C)C(=O)NC1[C@H]2CN(c3nc4c(cc3F)c(=O)c(C(=O)O)cn4-c3ccc(F)cc3F)C[C@@H]12 (stereo not given in full),inactive,inactive,inactive,inactive,inactive,inactive,inactive,inactive,inactive,inactive,inactive,inactive,–,–,–
CCCCCCCCCCCCCCCCN,inactive,inactive,inactive,inactive,inactive,inactive,inactive,inactive,–,–,inactive,inactive,inactive,inactive,–
C/C(=C(\CCO)SS/C(CCO)=C(\C)N(C=O)Cc1cnc(C)nc1N)N(C=O)Cc1cnc(C)nc1N,inactive,inactive,inactive,inactive,inactive,inactive,inactive,inactive,inactive,inactive,inactive,inactive,–,inactive,–
O=C1c2ccccc2C(=O)C1c1ccc2ccccc2n1,inactive,inactive,inactive,inactive,inactive,inactive,inactive,inactive,inactive,–,inactive,inactive,–,0.108 µM (active),–
Nc1nc(Cl)nc2c1ncn2[C@H]1C[C@H](O)[C@@H](CO)O1,inactive,inactive,inactive,inactive,inactive,inactive,–,inactive,inactive,inactive,inactive,–,–,–,inactive
O=C(C1CCCCC1)N1CC(=O)N2CCCc3ccccc3C2C1 (stereo not given),inactive,inactive,inactive,inactive,inactive,inactive,–,inactive,inactive,inactive,inactive,inactive,–,inactive,inactive
O=C(O)COCC(=O)O,inactive,–,inactive,inactive,inactive,–,inactive,inactive,inactive,inactive,inactive,inactive,–,inactive,inactive
CC(C)=CCCC(C)C=O (stereo not given),inactive,inactive,inactive,inactive,inactive,inactive,–,–,inactive,inactive,inactive,inactive,–,inactive,inactive
O=C(Nc1ccc2c(c1)Cc1ccccc1-2)C(F)(F)F,inactive,inactive,inactive,inactive,inactive,–,inactive,inactive,inactive,inactive,inactive,inactive,–,6.86 µM (active),inactive
C[C@@H](O)[C@H]1C(=O)N2C(C(=O)O)=C(S[C@@H]3CN[C@H](CNS(N)(=O)=O)C3)[C@H](C)[C@H]12,–,–,inactive,inactive,inactive,inactive,–,inactive,inactive,inactive,inactive,–,–,–,inactive
CC(CN=Cc1ccccc1O)N=Cc1ccccc1O (stereo not given),inactive,–,inactive,inactive,inactive,inactive,–,inactive,inactive,inactive,inactive,inactive,–,–,inactive
